{"source": "PubChem BioAssay AID651568", "about": "(National Center for Advancing Translational Sciences (NCATS), 2012)", "note": "The whole screen tested about 1,200 compounds, of which about 55 (5%) were called active. Another 15% or so got no clear call; they are omitted. This is one part of a sample in which actives are shown more often than they occur. Values without a mark were called inactive. Calls come from the whole dose curve; as a rule, active = well fitted inhibition curve with a large enough effect; inconclusive = small, poorly fitted or top-dose-only effect; inactive = no such curve, though single readings can be large or run the other way. % is set by controls: 0 for no effect and ±100 for the full control effect; potency is the fitted concentration of half-maximal effect."}
{"assay": "qHTS Assay to Find Inhibitors of Chronic Active B-Cell Receptor Signaling: Hit Validation in Renilla Reporter Assay; note: nearly all actives have a fitted effect of over 70% in size", "settings": "TMD8 IkB-Renilla luciferase reporter, NF-kB signaling; series mostly up to 57.5 µM; activity change, negative = inhibition: at the top concentration", "from_the_text": "Diffuse large B-cell lymphoma (DLBCL) is the most common category of non-Hodgkin lymphoma, with ~20,000 new cases per year in the United States. DLBCL should be regarded as a collection of different neoplasms. Microarray gene expression analysis has defined two principal types of DLBCL, named for their similarity to normal B cell stages or activation states: a germinal center B-cell (GCB) type, and an activated B-cell (ABC) type. In ABC-DLBCL, a constitutive high-level activity of the NF-kappaB family of transcription factors has been observed (1) and NF-kappaB target genes are more highly expressed in ABC primary tumors than in GCB tumors. Functional studies have shown a constitutive high-level activity of the IkappaB (inhibitor of kappa-B) kinase (IKK) complex. […] Further analysis of DLBCL primary tumors for NF-kappaB target gene expression imply that although CARD11 is required for constitutive IKK activity in all ABC-DLBCL lines, mutations in CARD11 may be the root cause of IKK activation only in lines or tumors with such mutations. In other words, CARD11 mutations may explain NF-kappaB activation in only 10% of ABC-DLBCL cases. […] This process has been termed 'chronic active BCR signaling' (CABS). The goal of this screen is to find small-molecule inhibitors of the CABS pathway found in ABC-DLBCL lines using a cell-based assay that measures IkappaBalpa stability, which has already been extensively validated in the OCI-Ly3 line (PubChem AID:445; REF: 4). […] Hits from the primary screen were tested in this orthogonal secondary assay. NIH Molecular Libraries Probe Production Network [MLPCN] NIH Chemical Genomics Center [NCGC] MLPCN Grant: R03 DA031086 PI Name: Dr. R. Eric Davis\nThe IkB-Photinus/Renilla reporter assay differs from the primary assay in that the reporters are constitutively expressed, and based on luciferases that are different from the click beetle luciferases and each other. These differences should help to eliminate artifactual sources of activity specific to the primary assay. This assay uses the Dual-Glo substrate from Promega; extensively validated in a 96-well format, it could be converted to a smaller-well format. All lines needed for the IkB-Photinus/Renilla assay have already been prepared and extensively validated", "units": {"activity change, negative = inhibition": "%"}}
{"smiles": "O=c1c2ccccc2[se]n1-c1ccccc1", "Potency": "15.1 µM (active)"}
{"smiles": "COc1cc2c(c(OC)c1OC)-c1ccc(O)cc1[C@@H](NC(C)=O)CC2", "activity change, negative = inhibition": -2.7}
{"smiles": "COc1ccc(C=C2C(=O)N(C)C(=O)N(C)C2=O)cc1COc1ccc(NC(C)=O)cc1", "activity change, negative = inhibition": -13.9}
{"smiles": "Cc1cc(C)c(C(=O)CN2CCOCC2)c(C)c1", "activity change, negative = inhibition": -9.8}
{"smiles": "CN1C(=O)CN=C(c2ccc(Cl)cc2)c2cc(Cl)ccc21", "activity change, negative = inhibition": 3.92}
{"smiles": "O=C1C(=O)c2cccc3cccc1c23", "Potency": "26.9 µM (active)"}
{"smiles": "CCCC[C@@H](C)C[C@@H](C)C(=O)N(C)[C@@H](CC(C)C)C(=O)N[C@H](C(=O)N(C)[C@H](C(=O)N1C[C@@H](O)C[C@H]1C(=O)N1C(=O)C=C[C@@H]1C)C(C)C)C(C)OC(C)=O", "note": "(stereo partly specified)", "Potency": "26.9 µM (active)"}
{"smiles": "CC[C@]12CC[C@H](O)CC1=CCC1C2CC[C@]2(C)C(=O)CCC12", "note": "(stereo partly specified)", "activity change, negative = inhibition": -2.46}
{"smiles": "COc1ccc(Cc2nccc3cc(OC)c(OC)cc23)cc1OC", "activity change, negative = inhibition": -12.3}
{"smiles": "COc1cc2c3cc1Oc1cc(ccc1O)C[C@@H]1c4c(cc(OC)c(O)c4Oc4ccc(cc4)C[C@H]3N(C)CC2)CCN1C", "Potency": "23.9 µM (active)"}
{"smiles": "CCNC(=O)[C@H]1O[C@@H](n2cnc3c(N)ncnc32)[C@H](O)[C@@H]1O", "activity change, negative = inhibition": -8.48}
{"smiles": "CCc1ccccc1N1C(=O)/C(=C/c2ccc(N3CCN(C)CC3)o2)C(=O)NC1=S", "activity change, negative = inhibition": -9.48}
{"smiles": "C#CCOc1cc(C2C3=C(COC3=O)Nc3cc4c(cc32)OCO4)ccc1OC", "note": "(stereo unspecified)", "activity change, negative = inhibition": -16.5}
{"smiles": "C=CC[C@@H](CC/C=C/C=C/CC/C=C\\[C@@H]1CSC([C@@H]2C[C@@H]2C)=N1)OC", "Potency": "30.1 µM (active)"}
{"smiles": "COc1cc(C2c3cc4c(cc3CC3COC(=O)C32)OCO4)cc(OC)c1OC", "note": "(stereo unspecified)", "activity change, negative = inhibition": -14.9}
{"smiles": "COc1cc2c(c(OC)c1OC)-c1ccc(O)c(=O)cc1C(NC(C)=O)CC2", "note": "(stereo unspecified)", "activity change, negative = inhibition": -5.2}
{"smiles": "C/C(=N\\N1CCCCC1)c1c(O)[nH]c(=O)[nH]c1=O", "activity change, negative = inhibition": -0.419}
{"smiles": "CC(C)CCCn1c(O)c(/C=C2/C=CC=N2)c(=O)[nH]c1=O", "activity change, negative = inhibition": -20.5}
{"smiles": "COc1ccc(-c2nn(CCC#N)cc2C(=O)Nc2ccc(C(C)=O)cc2)cc1[N+](=O)[O-]", "activity change, negative = inhibition": 2.38}
{"smiles": "COc1ccc(C(=O)Oc2cccc3cccnc23)cc1S(=O)(=O)N1CCOCC1", "activity change, negative = inhibition": -25.8}
{"smiles": "CCCCOCCCn1c(N)c(C(=O)OCCOC)c2nc3ccccc3nc21", "activity change, negative = inhibition": -1.2}
